Test results: PubChem BioAssay AID435003 (Sanford-Burnham Center for Chemical Genomics, 2010)
The whole screen tested about 330,000 compounds, of which about 1,700 (0.52%) were called active. Many of the other results were omitted from the sample, so actives are more common in it than they were. A number with no mark means an inactive call. No stated cut-off is given here; in the data, active means inhibition above about 50%; inactive means the rest.

assay: lowers stimulated NF-kB reporter luminescence – cell-based, uHTS, TCR NF-kB activation inhibitor project, primary screen (AID 435003); conditions: at 4 µM, active compounds read high; NF-kB luciferase reporter unless noted

SMILES	inhibition
COc1ccc(N2C(=O)/C(=C/c3ccco3)C(=O)NC2=S)cc1	1.64%
O=C(c1cc2nc(-c3ccccc3)cc(-c3ccccc3)n2n1)N1CCC2(CC1)OCCO2	-2.97%
COC(=O)[C@@H]1C(OC(=O)c2ccccc2)CC2CCC1N2C (stereo not given in full)	-16.7%
CCN(CC)P(=O)(Oc1cccc(C)c1)N(CC)CC	4.24%
Cc1cc(N2C(=O)C3CCCN3C2c2ccc(Cl)c(Cl)c2)no1 (stereo not given)	-12.8%
O=C(NCC(c1cccnc1)N1CCN(c2ccccc2)CC1)Oc1ccccc1 (stereo not given)	10.4%
C[C@]12CC[C@H](O)C[C@H]1CC[C@@H]1C2CC[C@]2(C)[C@@H](C3=CC(=O)OC3)[C@@H](O)C[C@]12O (stereo not given in full)	79.5% [Jurkat, PMA/ionomycin-induced NF-kB luciferase reporter] (active)
C[C@]12CCC3C(CC[C@H]4C[C@@H](O)CC[C@]34C)C1CC[C@@H]2O (stereo not given in full)	10.7%
CCOC(=O)C1(Cc2ccc(Cl)cc2)CCN(C(C)CCn2cccn2)CC1 (stereo not given)	-3.65%
c1ccc(C2NCc3ccccc3-n3cccc32)cc1 (stereo not given)	10.4%
CNC(=O)O/N=C(\N)Cc1csc2ccc(Cl)cc12	-0.793%
Cc1nn(Cc2ccccc2Cl)c(Cl)c1C(=O)OC(C(=O)NC(N)=O)C(C)C (stereo not given)	11.3%
O=C(CCNS(=O)(=O)c1ccccc1)Nc1ccc(Cl)cc1C(=O)c1ccccc1	-5.78%
COc1ccccc1C1=NCc2nnc(CSC)n2-c2ccc(Cl)cc21	-5.97%
Cc1cc2ccccn2c1C(C[N+](=O)[O-])c1c(F)cccc1Cl (stereo not given)	71.3% (active)
CN1CCc2cc3c(cc2[C@H]1[C@@H]1OC(=O)c2c1ccc1c2OCO1)OCO3	5.76% [Jurkat, PMA/ionomycin-induced NF-kB luciferase reporter]
CCOc1ccc(-c2cc(C)[n+](CCN(CC)CC)c(-c3ccc(OCC)cc3)c2)cc1	72.8% (active)
C[C@]12CCC3C(CC[C@H]4C[C@@H](O)CC[C@]34C)C1C[C@@H](O)[C@H]2O (stereo not given in full)	-3.46%
CN1CCN(/N=C/c2c[nH]c3ccccc23)CC1	-15.1%
CCCCCCCCCCCCn1ccc(=N)cc1	94.2% (active)
